From PubChem BioAssay (NCI)
Compounds without any hit were thinned out: in the full panel of roughly 83,000, 20% have a hit.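 Method: cells in 96-well plates; compound added at one concentration; 48 h incubation; percent growth measured; values under 10 scored active.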 Calls of active or inactive are those of the source.

test system: UO-31 renal; test: NCI-60 one-dose screen, 48 h (100 = growth as untreated, 0 = no growth, -100 = all killed); conditions: 10 µM unless noted

SMILES	growth
O=C(NCCCNC(=O)OCc1ccc2cccc(O)c2n1)OCc1ccc2cccc(O)c2n1	26.9% (inactive)
CCN(CC)CCCC(C)Nc1ccnc2cc(Cl)c(SCc3ccccc3)cc12 (stereo not given)	-84.1% (active)
Cc1ccc(C2=C/C(=C/c3ccc(Br)cc3)C(=O)N2CCc2ccc(S(N)(=O)=O)cc2)cc1	61.8% (inactive)

test system: TK-10 renal; test: as above; conditions: 10 µM unless noted

SMILES	growth
C=C(C)[C@@H]1CC[C@]2(C(N)=O)CC[C@]3(C)[C@H](CC[C@@H]4[C@@]5(C)CC[C@H](O)C(C)(C)[C@@H]5CC[C@]43C)[C@@H]12	-69.8% [100 µM] (active)
CCN1CCN(CC(=O)Nc2nc3ccc(NCc4ccc(Cl)cc4)cc3s2)CC1	96.8% (inactive)
COc1cc(C)cc2oc3oc(=O)c(C(=O)c4cc5cc(Br)ccc5o4)cc3c(=O)c12	121% (inactive)
O=S(=O)(NCCCNc1nccc(-c2c(-c3cccc(F)c3)nc3occn23)n1)c1cccc2ccccc12	55.6% (inactive)
CC1(C)[C@@H](NOCCCN)CC[C@]2(C)[C@H]3C(=O)C=C4[C@@H]5C[C@](C)(C(=O)O)CC[C@]5(C)CC[C@@]4(C)[C@]3(C)CC[C@@H]12	-84.1% [100 µM] (active)
O=c1[nH]c(CN2CCN(c3cccc(Cl)c3)CC2)nc2cc(Cl)ccc12	106% (inactive)
COc1cc2c(O)n(CCCN3CCOCC3)c3c4cnc5cccc(c(=O)c3c2cc1OC)c54	73.7% (inactive)
CCOC(=O)c1sc2nc(-c3cc(OC)c(OC)c(OC)c3)nc(N3CCOCC3)c2c1C	48.3% (inactive)
Cc1cc(C)c(S(=O)(=O)/N=c2/n(-c3ccccc3)nc3n2CCN3C2=NCCN2)c(C)c1	92.5% (inactive)
Cc1ccc(S(=O)(=O)N/N=C2\CC3CCC2(C)C3(C)C)cc1 (stereo not given)	137% (inactive)
N#C/C(C(=O)c1ccccc1)=C1/C(=O)Nc2ccccc21	118% (inactive)
CCc1ccc(C2=C/C(=C/c3ccccc3)C(=O)N2CCc2ccc(S(N)(=O)=O)cc2)cc1	122% (inactive)
CC(C)C1=NOC(=O)C1=Cc1cn(-c2ccco2)nc1-c1ccccc1	110% (inactive)
COc1cc(Cl)cc(-c2nn(C(=O)NS(=O)(=O)c3ccccc3)cc2-c2ccncc2)c1	97.2% (inactive)
C=C(C)[C@@H]1CC[C@]2(COCCC#N)CC[C@]3(C)[C@H](CC[C@@H]4[C@@](C)(CCCNCCC#N)[C@H](C(=C)C)CC[C@]43C)[C@@H]12	49.7% [100 µM] (inactive)
COc1ccc(N(c2nc(-c3ccc([N+](=O)[O-])cc3)cs2)C(C)C)cc1	88.9% (inactive)
NS(=O)(=O)c1ccc(CCN2C(=O)/C(=C\c3ccccc3)C=C2c2ccc(Cl)cc2)cc1	113% (inactive)
O=C1C(Cl)=C(Nc2ccc3cn[nH]c3c2)C(=O)c2ccccc21	19.8% (inactive)
CC(C)c1ccc(C(=O)Nc2sc3c(c2C#N)CCC(=O)C3)cc1	0.974% (active)

SMILES	growth
Cc1ccc2c(c1)/C(=N\N=C/c1cn(C(C)C)c3ccccc13)C(=O)N2	81.4% (inactive)
O=C(C[n+]1ccn(CC(OCc2ccc(Cl)cc2Cl)c2ccc(Cl)cc2Cl)c1)c1ccc(F)cc1 (stereo not given)	-46.1% (active)
CCOc1cccc2c(NC(C)CCCN(CC)CC)c(C)cnc12 (stereo not given)	101% (inactive)
O=C(Nc1cccc2ccccc12)c1cc2ccccc2cc1O	34.4% (inactive)
Cc1cc(C)nc(SCC(=O)Nc2cccc(N=Cc3ccccc3O)c2)n1	106% (inactive)
CSc1nc2c(c(=O)n1C)C1(C(=O)N(Cc3ccccc3)c3ccccc31)c1c(nc(SC)n(C)c1=O)N2	113% (inactive)
O=C1COCCN1c1ccc(NCc2cn(Cc3ccc(F)cc3)c3ccccc23)cc1	-32.3% (active)
CCN(CCO)CCC(=O)c1ccc([N+](=O)[O-])cc1	99.8% (inactive)
O=C(Nc1cccc(C2=NCCN2)c1)c1cccc(C(=O)Nc2cccc(C3=NCCN3)c2)c1	89.3% (inactive)
CC(C)[C@H]1CCC2=C3CC[C@]45OC(=O)[C@@]6(CCC(C)(C)C[C@H]64)CC[C@@]5(C)[C@]3(C)CC[C@@]21C	101% [100 µM] (inactive)
COc1ccc(/C=C2\N=C(Nc3ccccc3)N(NC(=O)c3ccccn3)C2=O)cc1	127% (inactive)
Nc1nnc(CSc2nnc3n(Cc4ccccc4)c(=O)c4c5c(sc4n23)CCCC5)s1	113% (inactive)
O=C(NCCCNC(=O)OCc1ccc2c(Br)cc(Br)c(O)c2n1)OCc1ccc2c(Br)cc(Br)c(O)c2n1	-89% (active)
CCn1cc(-c2[nH]c(=S)ncc2-c2ccc(Cl)cc2)c(-c2ccc(Br)cc2)n1	109% (inactive)
Cc1cccc(C[C@H](NC(=O)Nc2ccc(Cl)cc2F)C(=O)N[C@@H]2C(=O)N3C[C@H](O)C[C@H]3C(=O)N3CCCC[C@H]3C(=O)N[C@@H](C)C(=O)N3C[C@H](C)C[C@H]3C(=O)O[C@H]2C)c1	29.2% (inactive)
O=C(NCCCNC(=O)OCc1ccc2cccc(O)c2n1)OCc1ccc2cccc(O)c2n1	49.6% (inactive)
CCN(CC)CCCC(C)Nc1ccnc2cc(Cl)c(SCc3ccccc3)cc12 (stereo not given)	-30.8% (active)
Cc1ccc(C2=C/C(=C/c3ccc(Br)cc3)C(=O)N2CCc2ccc(S(N)(=O)=O)cc2)cc1	110% (inactive)
